Test results taken from the supplement of paper PMC6607015.
Counter-ions that a name gives are not always drawn.

Assays:
Conditions in all cases: compound concentration in added solution (µM; 5 µl added to 20 µl cells): 10; 18 h
A431 [1] = assay: LBPA endosome anti-LBPA integrated intensity (sum per cell), Z-score; higher = more LBPA staining
How it was run: (§1)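 After 18 h on 5 µl of 10 µM compound solution in duplicate 384-well imaging plates, HeLa MZ or A431 cells, seeded at 3,500 per well in 20 µl, were fixed with 4% PFA. They were then labelled with 6C4 anti-LBPA antibody, filipin, propidium iodide and CellTracker green, and four 20× fields were recorded per well. Integrated LBPA or filipin intensity per cell, whole-cell or within LBPA endosomes, came from MetaXpress segmentation and was normalised to Z-scores in AcuityXpress.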

HeLa MZ [2] = assay: as above
How it was run: as §1

A431 [3] = assay: whole-cell filipin (free cholesterol) integrated intensity, Z-score; higher = more cholesterol staining
How it was run: as §1

HeLa MZ [4] = assay: as above
How it was run: as §1

A431 [5] = assay: filipin (cholesterol) integrated intensity within LBPA endosomes, Z-score; higher = more cholesterol in LBPA endosomes
How it was run: as §1

HeLa MZ [6] = assay: as above
How it was run: as §1

Row | SMILES | LBPA endosome anti-LBPA integrated intensity (z-score) (A431 [1]) | LBPA endosome anti-LBPA integrated intensity (z-score) (HeLa MZ [2]) | whole-cell filipin (z-score) (A431 [3]) | whole-cell filipin (z-score) (HeLa MZ [4]) | filipin (z-score) (A431 [5]) | filipin (z-score) (HeLa MZ [6])
1 | CC(C(=O)O)c1ccc(C(=O)c2cccs2)cc1 (configuration not stated) [Suprofen] | -0.328 | 0.404 | 0.0494 | 0.84 | -0.289 | -0.21
2 | CCCNC(C)C(=O)Nc1ccccc1C (configuration not stated) [Prilocaine hydrochloride] | -0.398 | -0.0706 | -0.685 | -0.312 | -0.467 | -0.406
3 | Cn1c(=O)c2c(ncn2CCO)n(C)c1=O [Etofylline] | -0.487 | -1.05 | -0.938 | -1.17 | -0.451 | -0.58
4 | Cc1cc(-c2ccccc2)nnc1NCCN1CCOCC1 [Minaprine dihydrochloride] | -0.498 | -0.183 | -0.925 | -0.799 | -0.593 | -0.625
5 | NC12CC3CC(CC(C3)C1)C2 [Adamantamine fumarate] | -0.644 | -1.51 | -0.89 | -0.605 | -0.499 | -0.616
6 | CN1CCC(=C2c3ccccc3Sc3ccccc32)CC1 [Pimethixene maleate] | 2.35 | 1.97 | 0.776 | -0.782 | 1.82 | 0.962
7 | COc1cccc(N(C)C(=S)Oc2ccc3c(c2)CCCC3)n1 [Liranaftate] | 0.29 | -0.439 | -0.212 | 0.593 | -0.0958 | -0.421
8 | CN1CCCN(C(c2ccccc2)c2ccc(Cl)cc2)CC1 (configuration not stated) [Homochlorcyclizine dihydrochloride] | 2.75 | 1.74 | 0.946 | -0.527 | 2.1 | 1.46
9 | CO[C@@H]1[C@@H](OC(N)=O)[C@@H](O)[C@H](Oc2ccc3c(O)c(NC(=O)c4ccc(O)c(CC=C(C)C)c4)c(=O)oc3c2C)OC1(C)C [Novobiocin sodium salt] | -0.507 | -0.477 | -0.352 | -0.602 | -0.469 | -0.462
10 | CCN(CCCCOC(=O)c1ccc(OC)c(OC)c1)C(C)Cc1ccc(OC)cc1 (configuration not stated) [Mebeverine hydrochloride] | 2.42 | 2.15 | 1.9 | 1.63 | 2.46 | 2.74
11 | c1ccc2c(c1)CCCC2C1=NCCN1 (configuration not stated) [Tetrahydrozoline hydrochloride] | -0.429 | 1.07 | -0.35 | 0.315 | -0.366 | 0.0856
12 | CCN(CC)CCOC(=O)C(c1ccccc1)c1ccccc1 [Adiphenine hydrochloride] | -0.67 | -1.15 | -1.14 | -0.931 | -0.574 | -0.637
13 | CO/N=C(\C(=O)N[C@@H]1C(=O)N2C(C(=O)O)=C(C[N+]3(C)CCCC3)CS[C@H]12)c1csc(N)n1 [Cefepime hydrochloride] | -0.483 | -1.02 | -0.176 | -0.327 | -0.47 | -0.504
14 | CCCNC(=O)NS(=O)(=O)c1ccc(Cl)cc1 [Chlorpropamide] | -0.658 | -1.65 | -0.845 | -0.558 | -0.591 | -0.571
15 | Cc1ccccc1C(OCCN(C)C)c1ccccc1 (configuration not stated) [Orphenadrine hydrochloride] | -0.188 | 0.0858 | -0.344 | 1.02 | 0.191 | 0.681
16 | CNC(=O)c1c(I)c(C(=O)NCC(=O)Nc2c(I)c(C(=O)O)c(I)c(C(=O)NCCO)c2I)c(I)c(N(C)C(C)=O)c1I [Ioxaglic acid] | -0.421 | -0.394 | -0.282 | -0.455 | -0.384 | -0.571
17 | Clc1ccc(COC(Cn2ccnc2)c2ccc(Cl)cc2Cl)cc1 (configuration not stated) [Econazole nitrate] | 0.0817 | 1.63 | 0.484 | 0.898 | -0.0604 | 0.606
18 | Cc1ncc([N+](=O)[O-])n1CC(O)CCl (configuration not stated) [Ornidazole] | -0.468 | -0.445 | -0.79 | -0.699 | -0.356 | -0.454
19 | OCCN1CCN(CC/C=C2/c3ccccc3Sc3ccc(Cl)cc32)CC1 [Zuclopenthixol hydrochloride] | 3.18 | 1.68 | 0.421 | 0.439 | 2.79 | 2.86
20 | Nc1ccc(S(=O)(=O)Nc2cnc3ccccc3n2)cc1 [Sulfaquinoxaline sodium salt] | -0.491 | -0.359 | -0.235 | -0.279 | -0.43 | -0.432
21 | OC(CCCN1CCCCC1)(c1ccccc1)c1ccccc1 [Diphenidol hydrochloride] | -0.218 | 0.517 | -0.613 | -0.594 | -0.133 | -0.0129
22 | CC(N/C(=N\C#N)Nc1ccncc1)C(C)(C)C (configuration not stated) [Pinacidil] | -0.477 | -0.897 | -0.717 | -0.503 | -0.45 | -0.559
